In the library only some 15% were active in any assay of this set; here they are far more common.
DT40 TDP1 no CPT – qHTS for Inhibitors of human tyrosyl-DNA phosphodiesterase 1 (TDP1): qHTS in cells in absence of CPT; DT40 Tdp1-/- hTDP1 cells, no CPT, ATP luminescence, 48 h; Potency, µM (highest dose often 46.2 µM), for inactives: top-dose activity change, negative = growth inhibition, actives largely listed as inhibitors; actives 15% (n = 420,000); AID 686978, 2013; further: nearly all actives have a fitted effect of over 55% in size
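Chicken DT40 Tdp1-/- cells stably complemented with human TDP1 were seeded at 400 cells/well with DMSO in place of 20 nM camptothecin. After compound pinning, cells grew at least 48 hr at 37 °C; viability read by CellTiter-Glo luminescence.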
DT40 TDP1 CPT – growth inhibition of DT40 Tdp1-/-;hTDP1 cells with camptothecin (screen for TDP1 inhibitors); Potency, µM (highest dose often 46.2 µM), inactives show top-dose activity change, negative = growth inhibition, usual class: inhibitors; actives 12% (n = 420,000); AID 686979; chicken DT40 Tdp1-/-;hTDP1 cells + 20 nM CPT, ATP luminescence, 48 h; further: nearly all actives have a fitted effect of over 55% in size
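Chicken DT40 Tdp1-/- cells complemented with human TDP1, 400 cells/well, exposed to compounds plus 20 nM camptothecin for at least 48 h at 37 C; viability read as ATP content by CellTiter-Glo luminescence.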
VP16 counter – Gal4-VP16 reporter inhibition counter-screen; Drosophila S2 Gal4-VP16 UAS-luciferase, luminescence, 20 h; Potency, µM (series often up to 53.6 µM), without a hit: at the top dose activity, negative = inhibition, usual class: inhibitors; actives 3.5% (n = 310,000); AID 2546;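 further: Gal4-VP16 expression switched on by copper sulfate through the metallothionein promoter; nearly all actives have a fitted effect of over 50% in size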
ELG1 DNA repair – ELG1-dependent DNA repair inhibition. Potency, µM (top dose mostly 46.1 µM), for the others: at the top dose activity change, negative = inhibition, actives largely listed as inhibitors. actives 2.3% (n = 330,000). AID 504467. HEK293T ELG1-luciferase reporter, luminescence, 16 h; DNA damage induced by 5-fluorouridine; further: nearly all actives have a fitted effect of over 55% in size
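Quantitative HTS, concentration-response format. 2,000 cells/well co-treated with 5-fluorouridine and compound, 16 hr in 5% CO2 at 37 °C; ONE-Glo luminescence read after 30 min.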
ALOX12 inh – inhibitors of human 12S-lipoxygenase ALOX12; actives 1.1% (n = 580,000); purified 12hLO, xylenol orange hydroperoxide absorbance; P18054; Potency, µM (series often up to 108 µM), for inactives: at the top dose activity change, negative = inhibition, hits mostly inhibitors
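Purified human 12hLO at 150 nM in 25 mM Hepes, 0.01% Triton X-100, pH 7.0, preincubated 15 min at room temperature with compound. Reaction started with 40 uM arachidonic acid, 30 min at room temperature. Hydroperoxide measured by Fe-xylenol orange, 573/405 nm absorbance ratio.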
RORg inh – blocks mouse ROR gamma transcriptional activity. P51450. Drosophila S2 Gal4-RORgamma UAS-luciferase reporter, 20 h. Potency, µM (doses to about 53.6 µM), without a hit: top-dose activity change, negative = inhibition, most hits filed as inhibitors. actives 5.4% (n = 310,000). AID 2551; further: nearly all actives have a fitted effect of over 60% in size
Target sequence (P51450 whole entry, looked up, the tested form may be a part): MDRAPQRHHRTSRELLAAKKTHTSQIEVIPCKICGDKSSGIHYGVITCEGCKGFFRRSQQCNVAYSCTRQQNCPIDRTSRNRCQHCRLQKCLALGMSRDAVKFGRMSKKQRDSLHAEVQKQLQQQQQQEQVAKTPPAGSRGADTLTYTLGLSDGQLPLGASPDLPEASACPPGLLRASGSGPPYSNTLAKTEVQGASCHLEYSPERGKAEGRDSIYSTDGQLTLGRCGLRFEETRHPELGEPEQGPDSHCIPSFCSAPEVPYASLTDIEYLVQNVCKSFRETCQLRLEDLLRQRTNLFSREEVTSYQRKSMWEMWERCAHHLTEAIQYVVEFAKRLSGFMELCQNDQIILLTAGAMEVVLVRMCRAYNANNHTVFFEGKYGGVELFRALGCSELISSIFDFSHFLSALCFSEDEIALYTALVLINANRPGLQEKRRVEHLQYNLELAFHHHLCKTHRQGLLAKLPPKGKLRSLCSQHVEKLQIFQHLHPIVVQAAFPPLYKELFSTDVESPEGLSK
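Luminescence from a UAS-regulated Photinus luciferase reporter in stably transfected Drosophila Schneider cells is measured; decreased signal marks ROR gamma inhibition. Fusion expression is induced by 700 uM copper sulfate for 20 hr.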
Numbers without * were called inactive; ? = inconclusive; nt = not tested or not shown; [ ] = another dose, or the depositor's remark. The call rests on the fitted dose curve; in most records, active means well fitted curve in the direction sought with a large enough effect; inconclusive means small, poorly fitted or top-dose-only effect, or another doubt; inactive means no such curve, though single readings can be large; an effect the other way counts as inactive or inconclusive. On the % scale 0 is the no-effect control and ±100 the full control effect; potency means the concentration at half of the fitted maximal effect.

SMILES | DT40 TDP1 no CPT | DT40 TDP1 CPT | VP16 counter | ELG1 DNA repair | ALOX12 inh | RORg inh
COc1ccc(CCC(=O)N2CCN(c3ccc([N+](=O)[O-])cc3)CC2)cc1OC | 15µM* | ? | -3% | ? | -11% | 25%
CCC(=O)c1cc(Br)ccc1OCC(=O)N1CCN(S(=O)(=O)c2ccccc2)CC1 | 23µM* | ? | nt | nt | -14% | nt
Cc1ccc(NS(=O)(=O)c2c(C)nc3sccn3c2=O)cc1 | -27% | ? | 2% | -5% | 8% | 31%
C=CCn1c(-c2cccc(OC)c2)n[nH]c1=S | -3% | 4% | ? | 3% | -26% | 7.1µM*
Cc1ccc(-c2noc(-c3ccccc3C(=O)N3CCCC3)n2)cc1 | 23µM* | 16µM* | 16% | ? | 0% | ?
CCn1ccc2c(OCC(=O)Nc3ccc(C(C)=O)cc3)cccc2c1=O | 9.2µM* | ? | nt | nt | -21% | nt
COCCN1C(=O)[C@@H]2C[C@@H](CN2C(=O)Cc2ccccc2)Oc2ccccc21 | nt | nt | nt | nt | -20%[176 µM] | nt
CC(C)(C)c1ccc(/C=C/C(=O)c2ccc(NC3=NCCCS3)cc2)cc1 | ? | 23µM* | 5.6µM* | -13% | -24% | ?
CCOc1ccc(NC(=O)N2CCN(c3nc4ccccc4s3)CC2)cc1 | ? | -28% | 2% | -15% | 4% | 14%
COc1ccccc1N1CCN(C(=O)CN2C(=O)C3CCCCC3C2=O)CC1 (configuration not stated) | -11% | -3% | 14% | ? | 18% | -20%
C/C(=N/NC(=O)Cc1cccs1)c1ccco1 | 23µM* | ? | -4% | 14% | -2% | -20%
O=S(=O)(Nc1cccc(-c2ccc(N3CCCCC3)nn2)c1)c1ccc(F)cc1F | 26µM* | ? | nt | nt | 0% | nt
CCCn1c(-c2ccc(Cl)cc2)nc2c(=O)n(C)c(=O)[nH]c21 | nt | nt | nt | nt | 4% | nt
Cc1ccc(NC(=O)Nc2ccnc(-c3cccnc3)n2)cc1 | 8.2µM* | 8.2µM* | 10% | -20% | -27% | 22%
CC(C)c1ccc(N(CCc2ccccn2)C(=O)C(C)(C)C)cc1 | 15µM* | 16µM* | nt | nt | ? | nt
NC(=O)c1ccccc1N/C=C/C(=O)c1cccs1 | -22% | -15% | 11% | ? | 0% | ?
c1ccc(OCCNc2ccn3nc(-c4ccc(OCCN5CCOCC5)cc4)cc3n2)cc1 | 16µM* | 9.2µM* | nt | nt | 4% | nt
CCC(=O)Nc1ccc(S(=O)(=O)NCc2cccn2Cc2cccc(C)c2)cc1 | 23µM* | 21µM* | nt | nt | -28% | nt
C/C(=N\NC(=O)c1cc2ccccc2cc1O)c1cc2ccccc2o1 | 15µM* | ? | ? | ? | -12% | 10µM*
OC1(CN2CCCCC2)CCN(Cc2cnc(-c3ccccn3)nc2)C1 (configuration not stated) | nt | nt | nt | nt | 101% | nt
O=C1NC(=S)N/C1=C/c1ccc(-c2c(Br)cc([N+](=O)[O-])cc2Br)o1 | nt | nt | -16% | -1% | nt | 2%
COc1ccc(CCC(=O)N2c3ccccc3N=C(c3ccc(C(F)(F)F)cc3)C2C(=O)NC(C)(C)C)cc1 (configuration not stated) | ? | ? | nt | nt | -16% | nt

Screening data (PubChem BioAssay)
